# In PubChem BioAssay (EPA / NIEHS):
# Activity calls are given as the source filed them. The calls were made as follows: active = hit-call score of the fitted dose curve at least 0.9, where 1 is the maximum; inactive = score below 0.9.
# Experiments:
# [1] = APR_HepG2_NuclearSize_72hr: Apredica 72-hour HepG2 Assay for Nuclear Size (AID 2282925); conditions: high-content imaging, actives raise or lower the signal
# Method in brief: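 Read-out: nuclear diameter from Hoechst 33342 images (ArrayScan, 20x, six fields/well), via cell-cycle image analysis. HepG2 were dosed 0.39–200 uM for 72 hr in 0.5% DMSO. Bidirectional fit relative to DMSO.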
# [2] = ATG_CRE_CIS: Attagene CIS-FACTORIAL HepG2 Assay for human cAMP Responsive Element (CRE) binding protein 3 (AID 2282926); conditions: HepG2 CRE cis-reporter, Attagene multiplexed mRNA; actives raise or lower the signal
# Method in brief: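 Liver-derived HepG2, transfected with a CRE-containing reporter panel, exposed 24 h; transcript levels sized and quantified by capillary electrophoresis of labelled amplicons; signal changes either way referenced to vehicle.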
# [3] = ATG_CMV_CIS: Attagene CIS-FACTORIAL HepG2 Assay for human CMV (Internal Marker) (AID 2282928); conditions: HepG2 CMV promoter reporter, transcription factor profiling; actives raise or lower the signal;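 also: endpoint acts as a background internal control marker rather than a target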
# Method in brief: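 Bidirectional fits against DMSO are applied to reporter mRNA, read by RT-PCR with capillary electrophoresis, from HepG2 cells exposed 24 h. The endpoint serves as an internal CMV background marker within the cis-factorial reporter panel.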
# [4] = ATG_DR4_LXR_CIS: Attagene CIS-FACTORIAL HepG2 Assay for human Liver X Receptor (LXR), DR4 submotif (AID 2282929); conditions: HepG2 Attagene DR4 cis-reporter, mRNA transcription; actives raise or lower the signal
# Method in brief: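 Readout: reporter transcript fluorescence after RT-PCR and capillary electrophoresis, fitted bidirectionally against DMSO controls. Human HepG2 liver cells carried transiently transfected multiplexed reporter constructs; endogenous transcription factor activity measured 24 h post-dosing.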
# [5] = biological target: Aryl hydrocarbon receptor (Homo sapiens) (UniProt P35869); test: ATG_Ahr_CIS: Attagene CIS-FACTORIAL HepG2 Assay for human Aryl Hydrocarbon Receptor (Ahr) (AID 2282930); conditions: HepG2 AhR cis-factorial reporter transcription; actives raise or lower the signal
# Method in brief: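 Endogenous factor activity is tracked through cis-promoter reporter units transfected into HepG2 cells. Transcript levels at 24 h are read by fluorescent RT-PCR and capillary electrophoresis, with activity in either direction scored relative to DMSO.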
# [6] = ATG_AP_1_CIS: Attagene CIS-FACTORIAL HepG2 Assay for human Activator Protein 1 (AP-1) (AID 2282931); conditions: HepG2 Attagene cis-factorial AP-1 reporter mRNA; actives raise or lower the signal
# Method in brief: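 Reporter transcripts were measured 24 h after dosing by RT-PCR and capillary electrophoresis of fluorescent fragments. Cells: HepG2 carrying transfected cis-regulated reporter constructs reading endogenous factor activity. Gain or loss fitted against DMSO.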
# [7] = ATG_AP_2_CIS: Attagene CIS-FACTORIAL HepG2 Assay for human Activator Protein 2 (AP-2) (AID 2282932); conditions: HepG2 AP-2 cis-reporter, Attagene transcription factor profiling; actives raise or lower the signal
# Method in brief: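 Liver-derived HepG2 line, cis-reporter system measuring endogenous factors; 24 h dosing; reporter mRNA detected by fluorescent RT-PCR and capillary electrophoresis.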
# [8] = ATG_BRE_CIS: Attagene CIS-FACTORIAL HepG2 Assay for human Bone Morphogenetic Protein (BMP) Response Element (BRE) (AID 2282933); conditions: HepG2 BMP response element reporter, Attagene transcription factor profiling; actives raise or lower the signal
# Method in brief: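 HepG2 cells transiently transfected with multiplexed cis-element reporter units were dosed with chemical for 24 h. Reporter mRNA was measured by RT-PCR with fluorescent labelling, HpaI digestion and capillary electrophoresis; bidirectional fitting relative to DMSO.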
# [9] = biological target: Transcription factor E2F1 (Homo sapiens) (UniProt Q01094); test: ATG_E2F_CIS: Attagene CIS-FACTORIAL HepG2 Assay for human E2F Transcription Factor 1 (AID 2282935); conditions: HepG2 Attagene cis-reporter, E2F reporter RNA transcripts; actives raise or lower the signal
# Method in brief: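 Liver-derived HepG2 cells expressing transfected promoter-driven reporter units received test chemical for 24 hours. Signal gains or losses were fitted bidirectionally against DMSO.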
# [10] = ATG_E_Box_CIS: Attagene CIS-FACTORIAL HepG2 Assay for human Enhancer Box (E-box) (AID 2282936); conditions: HepG2 E-box cis-reporter transcription, actives raise or lower the signal
# Method in brief: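 In this cell-based setup, HepG2 cells bearing transfected promoter-driven reporter units were exposed to chemicals for 24 h; reporter transcripts were amplified, 6-FAM-labelled, cut with HpaI and sized by capillary electrophoresis.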
# [11] = ATG_M_61_CIS: Attagene CIS-FACTORIAL HepG2 Assay for M61 Transcription Factor (Internal Marker) (AID 2282937); conditions: HepG2 Attagene CIS-FACTORIAL M61 internal marker reporter; actives raise or lower the signal
# Method in brief: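 Readout: fluorescent reporter mRNA fragments resolved by capillary electrophoresis after RT-PCR. Transiently transfected human HepG2 cells carried MRTU constructs reporting endogenous TF activity; 24 h chemical exposure; gain or loss of signal fitted relative to DMSO.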
# [12] = ATG_EGR_CIS: Attagene CIS-FACTORIAL HepG2 Assay for human Early Growth Response 1 (EGR1) (AID 2282938); conditions: HepG2 Attagene CIS-FACTORIAL EGR reporter mRNA; actives raise or lower the signal
# Method in brief: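 Read-out: fluorescent reporter-mRNA fragments resolved by capillary electrophoresis after RT-PCR, 24 h post-dose in transiently transfected HepG2. Endogenous transcription-factor activity reported via cis-element-regulated reporter units; gain or loss fitted relative to DMSO.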
# [13] = ATG_M_19_CIS: Attagene CIS-FACTORIAL HepG2 Assay for M19 Transcription Factor (Internal Marker) (AID 2282939); conditions: HepG2 Attagene CIS-FACTORIAL M19 internal marker reporter; actives raise or lower the signal
# Method in brief: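 HepG2 cells transiently transfected with cis-regulated multiple reporter transcription units were dosed for 24 h; reporter mRNA was quantified by RT-PCR, 6-FAM primer-extension labelling, HpaI digestion and capillary electrophoresis, with bidirectional fitting against DMSO baseline.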
# [14] = ATG_ERE_CIS: Attagene CIS-FACTORIAL HepG2 Assay for Estrogen Response Element (ERE) (AID 2282940); conditions: HepG2 ERE cis-reporter, Attagene RNA transcript; actives raise or lower the signal
# Method in brief: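 HepG2 cells transiently transfected with cis-promoter-driven multiplexed reporter transcription units report endogenous TF activity. After 24 h compound exposure, reporter mRNA is quantified by RT-PCR with capillary electrophoresis fluorescence; bidirectional fitting versus DMSO baseline.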
# [15] = ATG_Ets_CIS: Attagene CIS-FACTORIAL HepG2 Assay for human Erythroblast Transformation Specific (ETS) (AID 2282941); conditions: HepG2 ETS cis-reporter transcription, actives raise or lower the signal
# Method in brief: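 Endogenous transcription factor activity read as reporter mRNA via RT-PCR and capillary electrophoresis, with gain or loss fitted bidirectionally against DMSO. Human HepG2 liver cells, transiently transfected CIS reporter constructs, 24 h exposure.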
# [16] = biological target: Hepatocyte nuclear factor 3-beta (Homo sapiens) (UniProt Q9Y261); test: ATG_FoxA2_CIS: Attagene CIS-FACTORIAL HepG2 Assay for human Forkhead box A2 (FOXA2) (AID 2282942); conditions: HepG2 cis-reporter transcription factor activity, 24 h; actives raise or lower the signal
# Method in brief: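 Readout: fluorescent reporter transcripts resolved by capillary electrophoresis after RT-PCR. Transiently transfected HepG2, 24 h compound exposure, endogenous TF activity at cis promoter elements. Gain or loss of signal fitted relative to DMSO.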
# [17] = ATG_FoxO_CIS: Attagene CIS-FACTORIAL HepG2 Assay for human Forkhead box O (FoxO) (AID 2282943); conditions: HepG2 Attagene cis-reporter, FoxO element, mRNA; actives raise or lower the signal
# Method in brief: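 Transfected HepG2 reporter cells exposed to test chemical for 24 h; reporter RNA measured by reverse transcription, PCR and fluorescent capillary electrophoresis; curves fitted for increases and decreases against DMSO.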
# [18] = ATG_GATA_CIS: Attagene CIS-FACTORIAL HepG2 Assay for human GATA Binding Protein (AID 2282944); conditions: HepG2 GATA cis-element reporter, Attagene multiplex mRNA; actives raise or lower the signal
# Method in brief: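 HepG2 cells transiently transfected with multiplexed cis-element reporter units reflecting endogenous transcription factor activity; reporter mRNA measured after 24 h dosing by RT-PCR, 6-FAM labeling, HpaI digestion and capillary electrophoresis. Bidirectional fitting versus DMSO baseline.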
# [19] = biological target: CCAAT/enhancer-binding protein beta (Homo sapiens) (UniProt P17676); test: ATG_C_EBP_CIS: Attagene CIS-FACTORIAL HepG2 Assay for human CCAAT/Enhancer Binding Protein (C/EBP) beta (AID 2282927); conditions: HepG2 Attagene cis-factorial transcription factor reporter; actives raise or lower the signal
# Method in brief: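 HepG2, transient MRTU transfection, 24 h treatment. RT-PCR plus CE fluorescence; DMSO negative control, bidirectional fit.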
# [20] = biological target: Retinoic acid receptor alpha (Homo sapiens) (UniProt P10276); test: ATG_DR5_RAR_CIS: Attagene CIS-FACTORIAL HepG2 Assay for human Retinoic Acid Receptor Alpha (RARE), DR5 submotif (AID 2282934); conditions: HepG2 Attagene cis-factorial RARE DR5 reporter, mRNA; actives raise or lower the signal;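 as to AC50: reporter responds to endogenous RAR alpha beta and gamma in HepG2 not RARA alone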
# Method in brief: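 After 24 h of chemical exposure, transiently transfected HepG2 cells were lysed for total RNA; the DR5-regulated reporter transcript was quantified via RT-PCR and capillary electrophoresis, with activity fitted bidirectionally against DMSO.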
# Sequence of Transcription factor E2F1 (Homo sapiens) (Q01094 whole entry, looked up): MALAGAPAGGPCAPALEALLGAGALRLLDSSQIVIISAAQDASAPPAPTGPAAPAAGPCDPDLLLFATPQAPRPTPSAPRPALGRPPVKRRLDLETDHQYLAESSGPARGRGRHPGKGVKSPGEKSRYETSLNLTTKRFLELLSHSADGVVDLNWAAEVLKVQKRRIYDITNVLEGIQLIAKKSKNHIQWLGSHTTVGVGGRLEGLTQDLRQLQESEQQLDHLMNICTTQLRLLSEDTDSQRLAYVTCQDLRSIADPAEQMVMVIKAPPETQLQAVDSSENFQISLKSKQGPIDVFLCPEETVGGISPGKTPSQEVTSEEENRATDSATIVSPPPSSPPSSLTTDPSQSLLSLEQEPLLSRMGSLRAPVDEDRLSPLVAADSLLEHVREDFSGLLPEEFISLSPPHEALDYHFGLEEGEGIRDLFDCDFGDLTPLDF
# Sequence of Aryl hydrocarbon receptor (Homo sapiens) (P35869 whole entry, looked up): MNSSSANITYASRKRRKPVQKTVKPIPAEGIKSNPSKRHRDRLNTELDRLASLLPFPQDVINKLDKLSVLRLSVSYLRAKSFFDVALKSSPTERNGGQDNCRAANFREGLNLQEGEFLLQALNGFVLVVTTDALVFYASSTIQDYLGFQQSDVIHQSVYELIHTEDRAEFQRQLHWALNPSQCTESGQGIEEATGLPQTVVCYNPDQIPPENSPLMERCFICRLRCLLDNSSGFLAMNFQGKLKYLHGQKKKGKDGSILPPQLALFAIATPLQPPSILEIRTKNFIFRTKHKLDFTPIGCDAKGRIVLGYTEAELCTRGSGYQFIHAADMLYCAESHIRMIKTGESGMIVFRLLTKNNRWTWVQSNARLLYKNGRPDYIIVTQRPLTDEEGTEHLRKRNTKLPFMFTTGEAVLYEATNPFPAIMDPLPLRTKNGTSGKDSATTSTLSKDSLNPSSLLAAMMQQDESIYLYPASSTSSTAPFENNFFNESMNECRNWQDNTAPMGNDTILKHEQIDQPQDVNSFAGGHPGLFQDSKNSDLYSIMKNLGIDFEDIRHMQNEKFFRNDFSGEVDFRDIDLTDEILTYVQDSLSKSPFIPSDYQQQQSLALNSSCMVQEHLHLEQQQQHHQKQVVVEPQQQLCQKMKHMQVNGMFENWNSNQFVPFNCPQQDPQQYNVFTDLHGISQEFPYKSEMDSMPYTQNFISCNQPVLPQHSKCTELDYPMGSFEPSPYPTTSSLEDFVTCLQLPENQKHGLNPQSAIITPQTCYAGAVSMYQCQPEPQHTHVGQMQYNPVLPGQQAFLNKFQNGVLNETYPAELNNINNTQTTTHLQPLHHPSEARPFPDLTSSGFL
# Sequence of CCAAT/enhancer-binding protein beta (Homo sapiens) (P17676 whole entry, looked up): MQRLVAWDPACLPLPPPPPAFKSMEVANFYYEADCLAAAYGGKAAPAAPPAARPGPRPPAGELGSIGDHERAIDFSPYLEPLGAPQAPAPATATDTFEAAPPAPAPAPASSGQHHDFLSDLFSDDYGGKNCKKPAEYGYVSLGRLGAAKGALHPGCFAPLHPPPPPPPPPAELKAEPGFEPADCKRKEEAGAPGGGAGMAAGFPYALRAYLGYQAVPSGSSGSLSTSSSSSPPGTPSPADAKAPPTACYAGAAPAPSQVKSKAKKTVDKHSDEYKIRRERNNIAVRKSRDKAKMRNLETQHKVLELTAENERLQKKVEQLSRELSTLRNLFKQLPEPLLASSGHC
# Sequence of Retinoic acid receptor alpha (Homo sapiens) (P10276 whole entry, looked up): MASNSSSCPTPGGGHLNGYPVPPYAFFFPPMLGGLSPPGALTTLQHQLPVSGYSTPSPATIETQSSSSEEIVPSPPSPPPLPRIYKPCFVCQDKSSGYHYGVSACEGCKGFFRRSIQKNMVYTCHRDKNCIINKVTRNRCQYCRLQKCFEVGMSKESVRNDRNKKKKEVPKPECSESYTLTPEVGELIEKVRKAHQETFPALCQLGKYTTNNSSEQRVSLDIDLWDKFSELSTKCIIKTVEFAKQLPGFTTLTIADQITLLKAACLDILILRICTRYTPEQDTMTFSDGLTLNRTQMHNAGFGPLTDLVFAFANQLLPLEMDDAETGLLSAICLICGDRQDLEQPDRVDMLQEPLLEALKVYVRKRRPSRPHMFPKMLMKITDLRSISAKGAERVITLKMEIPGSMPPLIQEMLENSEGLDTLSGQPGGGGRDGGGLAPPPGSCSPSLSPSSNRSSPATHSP
# Sequence of Hepatocyte nuclear factor 3-beta (Homo sapiens) (Q9Y261 whole entry, looked up): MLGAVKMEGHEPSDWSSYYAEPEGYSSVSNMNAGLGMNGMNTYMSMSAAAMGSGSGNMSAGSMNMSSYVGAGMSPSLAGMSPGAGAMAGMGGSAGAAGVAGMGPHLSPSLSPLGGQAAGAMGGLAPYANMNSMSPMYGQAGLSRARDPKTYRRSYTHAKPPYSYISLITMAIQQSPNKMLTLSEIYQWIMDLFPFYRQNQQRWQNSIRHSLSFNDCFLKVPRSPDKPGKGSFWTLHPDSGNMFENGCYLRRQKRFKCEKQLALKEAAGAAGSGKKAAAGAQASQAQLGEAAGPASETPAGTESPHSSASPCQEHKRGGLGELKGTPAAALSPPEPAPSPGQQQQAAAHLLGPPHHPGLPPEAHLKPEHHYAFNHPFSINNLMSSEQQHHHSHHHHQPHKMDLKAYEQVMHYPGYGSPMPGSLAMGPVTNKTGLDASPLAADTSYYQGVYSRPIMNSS
structure (smiles),measurement,setting,value
Cc1ccccc1Cl,outcome,[1],inactive
same,outcome,[2],inactive
same,outcome,[3],inactive
same,outcome,[4],inactive
same,outcome,[5],inactive
same,outcome,[6],inactive
same,outcome,[7],inactive
same,outcome,[8],inactive
same,outcome,[9],inactive
same,outcome,[10],inactive
same,outcome,[11],inactive
same,outcome,[12],inactive
same,outcome,[13],inactive
same,outcome,[14],inactive
same,outcome,[15],inactive
same,outcome,[16],inactive
same,outcome,[17],inactive
same,outcome,[18],inactive
O=C(OCCCCCOC(=O)c1ccccc1)c1ccccc1,outcome,[1],inactive
same,outcome,[19],inactive
same,outcome,[3],inactive
same,outcome,[4],inactive
same,outcome,[5],inactive
same,outcome,[6],inactive
same,outcome,[7],inactive
same,outcome,[8],inactive
same,outcome,[20],inactive
same,outcome,[9],inactive
same,outcome,[10],inactive
same,outcome,[11],inactive
same,outcome,[12],inactive
same,outcome,[13],inactive
same,outcome,[14],inactive
same,outcome,[15],inactive
same,outcome,[16],inactive
same,outcome,[17],inactive
same,outcome,[18],inactive
Oc1ccc2ccccc2c1N=Nc1ccccc1,outcome,[1],inactive
same,outcome,[19],inactive
same,outcome,[3],inactive
same,outcome,[4],inactive
same,AC50,[5],0.0105 µM (active)
same,outcome,[6],inactive
same,outcome,[7],inactive
same,outcome,[8],inactive
same,outcome,[20],inactive
same,outcome,[9],inactive
same,outcome,[10],inactive
same,outcome,[11],inactive
same,outcome,[12],inactive
same,outcome,[13],inactive
same,AC50,[14],4.52 µM (active)
same,outcome,[15],inactive
same,AC50,[16],0.14 µM (active)
same,outcome,[17],inactive
same,outcome,[18],inactive
NCC1(Cc2noc(=O)[nH]2)CCCCC1,outcome,[1],inactive
same,outcome,[2],inactive
same,outcome,[3],inactive
same,outcome,[4],inactive
same,outcome,[5],inactive
same,outcome,[6],inactive
same,outcome,[7],inactive
same,outcome,[8],inactive
same,outcome,[20],inactive
same,outcome,[9],inactive
same,outcome,[10],inactive
same,outcome,[11],inactive
same,outcome,[12],inactive
same,outcome,[13],inactive
same,outcome,[14],inactive
same,outcome,[15],inactive
same,outcome,[16],inactive
same,outcome,[17],inactive
same,outcome,[18],inactive
Cc1cccc(C)c1O,outcome,[1],inactive
same,outcome,[19],inactive
same,outcome,[3],inactive
same,outcome,[4],inactive
same,outcome,[5],inactive
same,outcome,[6],inactive
same,outcome,[7],inactive
same,outcome,[8],inactive
same,outcome,[20],inactive
same,outcome,[9],inactive
same,outcome,[10],inactive
same,outcome,[11],inactive
same,outcome,[12],inactive
same,outcome,[13],inactive
same,outcome,[14],inactive
same,outcome,[15],inactive
same,outcome,[16],inactive
same,outcome,[17],inactive
same,outcome,[18],inactive
Cc1ccc(C(C)C)c(O)c1,outcome,[1],inactive
same,outcome,[2],inactive
same,outcome,[3],inactive
same,outcome,[4],inactive
same,outcome,[5],inactive
same,outcome,[6],inactive
same,outcome,[7],inactive
same,outcome,[8],inactive
same,outcome,[20],inactive
same,outcome,[9],inactive
same,outcome,[10],inactive
same,outcome,[11],inactive
same,outcome,[12],inactive
same,outcome,[13],inactive
same,outcome,[14],inactive
same,outcome,[15],inactive
same,outcome,[16],inactive
same,outcome,[17],inactive
same,outcome,[18],inactive
CCCCCCCCCCCCCO,outcome,[1],inactive
same,outcome,[19],inactive
same,AC50,[3],59.4 µM (active)
same,outcome,[4],inactive
same,outcome,[5],inactive
same,AC50,[6],34.3 µM (active)
same,outcome,[7],inactive
same,AC50,[8],34.3 µM (active)
same,AC50,[20],11.7 µM (active)
same,outcome,[9],inactive
same,AC50,[10],21.8 µM (active)
same,outcome,[11],inactive
same,outcome,[12],inactive
same,outcome,[13],inactive
same,outcome,[14],inactive
same,outcome,[15],inactive
same,outcome,[16],inactive
same,outcome,[17],inactive
same,outcome,[18],inactive
